# Laboratory results published in publication PMC5540273 (PLoS ONE, 2017).
# Values joined by “and” are separate entries in the source; they are usually repeats but may differ in a detail not shown here. Equal values may be shown once. Read-outs that look alike come from different tables or passages of the source.
# Tests used:
# TLK2 = details: concentration: 1 μM, replicates: in singlicate, n = 1
# TNIK = details: concentration: 1 μM, replicates: in singlicate, n = 1
# TNK1 = details: concentration: 1 μM, replicates: in singlicate, n = 1
# TNK2 = details: concentration: 1 μM, replicates: in singlicate, n = 1
# TNNI3K = details: concentration: 1 μM, replicates: in singlicate, n = 1
# TRKA = test system: T1, TRKA; details: concentration: 1 μM, replicates: in singlicate, n = 1
# T1 construct: gene NTRK1
# TRKB = details: concentration: 1 μM, replicates: in singlicate, n = 1
# TRKC = test system: T2, TRKC; details: concentration: 1 μM, replicates: in singlicate, n = 1
# T2 construct: gene NTRK3
# TRPM6 = details: concentration: 1 μM, replicates: in singlicate, n = 1
# TSSK1B = details: concentration: 1 μM, replicates: in singlicate, n = 1
# TSSK3 = details: concentration: 1 μM, replicates: in singlicate, n = 1
# TTK = details: concentration: 1 μM, replicates: in singlicate; n = 1
# TXK = details: concentration: 1 μM, replicates: in singlicate, n = 1
# [1] = test system: TYK2(JH1domain-catalytic); details: concentration: 1 μM, replicates: in singlicate, n = 1
# [2] = test system: TYK2(JH2domain-pseudokinase); details: concentration: 1 μM, replicates: in singlicate, n = 1
# TYRO3 = details: concentration: 1 μM, replicates: in singlicate, n = 1
# ULK1 = details: concentration: 1 μM, replicates: in singlicate, n = 1
# ULK2 = details: concentration: 1 μM, replicates: in singlicate; n = 1
# ULK3 = details: concentration: 1 μM, replicates: in singlicate, n = 1
# VEGFR2 = test system: T3, VEGFR2; details: concentration: 1 μM, replicates: in singlicate, n = 1
# T3 construct: gene KDR
# 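Further: KINOMEscan kinase panel screen.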
structure (smiles),measurement,setting,value
Fc1ccc(-c2ncn(CCCN3CCOCC3)c2-c2ccccn2)cc1 [SB-211742],%Inh,TLK2,0%
same,%Inh,TNIK,0%
same,%Inh,TNK1,24%
same,%Inh,TNK2,0%
same,%Inh,TNNI3K,0%
same,%Inh,TRKA,0%
same,%Inh,TRKB,0%
same,%Inh,TRKC,0%
same,%Inh,TRPM6,0%
same,%Inh,TSSK1B,0%
same,%Inh,TSSK3,0%
same,%Inh,TTK,0%
same,%Inh,TXK,5%
same,%Inh,[1],0%
same,%Inh,[2],0%
same,%Inh,TYRO3,8%
same,%Inh,ULK1,0%
same,%Inh,ULK2,0%
same,%Inh,ULK3,0%
same,%Inh,VEGFR2,0%
C[C@@H](Oc1cc(-n2cnc3ccc(NC(=O)NC(C)(C)C)cc32)sc1C(N)=O)c1ccccc1Cl [GSK346294],%Inh,TLK2,0%
same,%Inh,TNIK,0%
same,%Inh,TNK1,0%
same,%Inh,TNK2,9%
same,%Inh,TNNI3K,13%
same,%Inh,TRKA,33%
same,%Inh,TRKB,0%
same,%Inh,TRKC,0%
same,%Inh,TRPM6,0%
same,%Inh,TSSK1B,20%
same,%Inh,TSSK3,21%
same,%Inh,TTK,0%
same,%Inh,TXK,0%
same,%Inh,[1],8%
same,%Inh,[2],0%
same,%Inh,TYRO3,0%
same,%Inh,ULK1,0%
same,%Inh,ULK2,0%
same,%Inh,ULK3,15%
same,%Inh,VEGFR2,3%
COc1cc2c(cc1OCCN1CCN(C)CC1)ncc1c3ccc(C#N)cc3[nH]c21,%Inh,TLK2,0%
same,%Inh,TNIK,91%
same,%Inh,TNK1,8%
same,%Inh,TNK2,0%
same,%Inh,TNNI3K,2%
same,%Inh,TRKA,99.8%
same,%Inh,TRKB,97.2%
same,%Inh,TRKC,83%
same,%Inh,TRPM6,0%
same,%Inh,TSSK1B,34%
same,%Inh,TSSK3,9%
same,%Inh,TTK,7%
same,%Inh,TXK,0%
same,%Inh,[1],0%
same,%Inh,[2],35%
same,%Inh,TYRO3,0%
same,%Inh,ULK1,92.4%
same,%Inh,ULK2,99.9%
same,%Inh,ULK3,66%
same,%Inh,VEGFR2,23%
O=C(NCCCN1CCOCC1)c1cccc(Nc2nccc(Nc3ccc(Oc4ccccc4)cc3)n2)c1 [GW663929],%Inh,TLK2,21%
same,%Inh,TNIK,3%
same,%Inh,TNK1,66%
same,%Inh,TNK2,19%
same,%Inh,TNNI3K,74%
same,%Inh,TRKA,8%
same,%Inh,TRKB,0%
same,%Inh,TRKC,0%
same,%Inh,TRPM6,52%
same,%Inh,TSSK1B,0%
same,%Inh,TSSK3,10%
same,%Inh,TTK,21%
same,%Inh,TXK,0%
same,%Inh,[1],30%
same,%Inh,[2],44%
same,%Inh,TYRO3,5%
same,%Inh,ULK1,1%
same,%Inh,ULK2,2%
same,%Inh,ULK3,11%
same,%Inh,VEGFR2,13%
COC(=O)Nc1nc2cc(Oc3ccc(NC(=O)Nc4cc(F)ccc4F)cc3)ccc2[nH]1.Cl [GW701424],%Inh,TLK2,3%
same,%Inh,TNIK,0%
same,%Inh,TNK1,0%
same,%Inh,TNK2,11%
same,%Inh,TNNI3K,81%
same,%Inh,TRKA,5%
same,%Inh,TRKB,68%
same,%Inh,TRKC,76%
same,%Inh,TRPM6,0%
same,%Inh,TSSK1B,0%
same,%Inh,TSSK3,8%
same,%Inh,TTK,0%
same,%Inh,TXK,88%
same,%Inh,[1],30%
same,%Inh,[2],46%
same,%Inh,TYRO3,0%
same,%Inh,ULK1,0%
same,%Inh,ULK2,0%
same,%Inh,ULK3,7%
same,%Inh,VEGFR2,68%
CC(C)(C)n1cnc2c(N)ncnc21 [SKF-97359],%Inh,TLK2,2%
same,%Inh,TNIK,0%
same,%Inh,TNK1,16%
same,%Inh,TNK2,40%
same,%Inh,TNNI3K,0%
same,%Inh,TRKA,74%
same,%Inh,TRKB,47%
same,%Inh,TRKC,18%
same,%Inh,TRPM6,3%
same,%Inh,TSSK1B,0%
same,%Inh,TSSK3,45%
same,%Inh,TTK,0%
same,%Inh,TXK,0%
same,%Inh,[1],21%
same,%Inh,[2],1%
same,%Inh,TYRO3,0%
same,%Inh,ULK1,0%
same,%Inh,ULK2,0%
same,%Inh,ULK3,0%
same,%Inh,VEGFR2,0%
O=c1cc(N2CCOCC2)nc2n(Cc3cccc4ccccc34)ccn12 [GSK2333389],%Inh,TLK2,0%
same,%Inh,TNIK,0%
same,%Inh,TNK1,0%
same,%Inh,TNK2,6%
same,%Inh,TNNI3K,0%
same,%Inh,TRKA,0%
same,%Inh,TRKB,0%
same,%Inh,TRKC,19%
same,%Inh,TRPM6,2%
same,%Inh,TSSK1B,13%
same,%Inh,TSSK3,0%
same,%Inh,TTK,10%
same,%Inh,TXK,0%
same,%Inh,[1],24%
same,%Inh,[2],10%
same,%Inh,TYRO3,0%
same,%Inh,ULK1,14%
same,%Inh,ULK2,7%
same,%Inh,ULK3,7%
same,%Inh,VEGFR2,0%
CC(C)(CN)c1nc(-c2ccc(Cl)c(O)c2)c(-c2ccncc2)[nH]1.O=C(O)C(F)(F)F [SB-477794],%Inh,TLK2; 1 µM,10% and 4%
same,%Inh,TNIK; 1 µM,89% and 87%
same,%Inh,TNK1; 1 µM,0% and 84%
same,%Inh,TNK2; 1 µM,0% and 5%
same,%Inh,TNNI3K; 1 µM,85% and 77%
same,%Inh,TRKA; 1 µM,0% and 49%
same,%Inh,TRKB; 1 µM,75% and 32%
same,%Inh,TRKC; 1 µM,55% and 46%
same,%Inh,TRPM6; 1 µM,69% and 54%
same,%Inh,TSSK1B; 1 µM,17% and 0%
same,%Inh,TSSK3; 1 µM,6% and 16%
same,%Inh,TTK,0%
same,%Inh,TXK; 1 µM,100% and 96.2%
same,%Inh,[1]; 1 µM,59% and 16%
same,%Inh,[2]; 1 µM,73% and 41%
same,%Inh,TYRO3; 1 µM,12% and 34%
same,%Inh,ULK1; 1 µM,19% and 0%
same,%Inh,ULK2,0%
same,%Inh,ULK3; 1 µM,16% and 2%
same,%Inh,VEGFR2; 1 µM,86% and 83%
Cc1nnc(-c2ccc3ncc(-c4ccc(S(C)=O)cc4)n3c2)o1 (centres unmarked),%Inh,TLK2,0%
same,%Inh,TNIK,0%
same,%Inh,TNK1,0%
same,%Inh,TNK2,0%
same,%Inh,TNNI3K,1%
same,%Inh,TRKA,0%
same,%Inh,TRKB,0%
same,%Inh,TRKC,36%
same,%Inh,TRPM6,6%
same,%Inh,TSSK1B,0%
same,%Inh,TSSK3,0%
same,%Inh,TTK,0%
same,%Inh,TXK,0%
same,%Inh,[1],5%
same,%Inh,[2],2%
same,%Inh,TYRO3,9%
same,%Inh,ULK1,2%
same,%Inh,ULK2,18%
same,%Inh,ULK3,5%
same,%Inh,VEGFR2,0%
Cc1ccc(NC(=O)c2ccnc(N3CCN(C)CC3)c2)cc1-c1ccc(C(=O)NCC2CC2)cc1 [GW775604],%Inh,TLK2,0%
same,%Inh,TNIK,0%
same,%Inh,TNK1,34%
same,%Inh,TNK2,0%
same,%Inh,TNNI3K,0%
same,%Inh,TRKA,0%
same,%Inh,TRKB,0%
same,%Inh,TRKC,0%
same,%Inh,TRPM6,0%
same,%Inh,TSSK1B,0%
same,%Inh,TSSK3,0%
same,%Inh,TTK,0%
same,%Inh,TXK,0%
same,%Inh,[1],100%
same,%Inh,[2],0%
same,%Inh,TYRO3,0%
same,%Inh,ULK1,0%
same,%Inh,ULK2,100%
same,%Inh,ULK3,0%
same,%Inh,VEGFR2,0%
